Inconclusive results are not listed. The source made the active and inactive calls. Calls follow the shape of the full dose curve; tested in HEK293 reporter line.
Legend:
[1] = qHTS for Inhibitors of the Functional Ribonucleoprotein Complex (vRNP) of Lassa (LASV) Arenavirus: LASV Primary Screen - GLuc reporter signal (AID 1347082); settings: LASV minigenome vRNP, Gaussia luciferase reporter; series mostly up to 57.5 µM; also: nearly all actives have a fitted effect of over 60% in size
[2] = qHTS for Inhibitors of the Functional Ribonucleoprotein Complex (vRNP) of Lassa (LASV) Arenavirus: Viability assay - alamar blue signal for LASV Primary Screen (AID 1347083); settings: cell viability, alamar blue fluorescence (LASV minigenome counter-screen); series mostly up to 57.5 µM; also: nearly all actives have a fitted effect of over 80% in size
[3] = qHTS for Inhibitors of the Functional Ribonucleoprotein Complex (vRNP) of Lymphocytic Choriomeningitis Arenaviruses (LCMV): Viability assay - alamar blue signal for LCMV Primary Screen (AID 1347085); settings: alamar blue viability counter-screen, LCMV vRNP screen cells; series mostly up to 57.5 µM; also: nearly all actives have a fitted effect of over 80% in size
% is scaled to controls: 0 for no effect and ±100 for the full control effect.

CC[C@]12CCCN3CCc4c(n(c5ccccc45)[C@@](O)(C(=O)OC)C1)[C@@H]32
inactive: Potency [1] | Potency [2] | Potency [3]

CC(C)COC(=O)c1ccc(N)cc1
inactive: Potency [1] | Potency [2] | Potency [3]

CC(C)=CCC/C(C)=C/CO
inactive: Potency [1] | Potency [2] | Potency [3]

COC(=O)c1cc(Cl)c(NC(C)=O)cc1OC
inactive: Potency [1] | Potency [2] | Potency [3]

CC(=O)CC/C=C(\C)CC/C=C(\C)CC/C=C(\C)CCC=C(C)C
inactive: Potency [1] | Potency [2] | Potency [3]

NC(=O)NS(=O)(=O)c1ccc(N)cc1
inactive: Potency [1] | Potency [2] | Potency [3]

CN=C(NC#N)NCCSCc1nc[nH]c1C
inactive: Potency [1] | Potency [2] | Potency [3]

Cn1cc(S(C)=O)c(=O)c2ccc(F)cc21 (stereo not drawn)
inactive: Potency [1] | Potency [2] | Potency [3]

CC(C)(C)NCC(O)COc1cccc2c1C[C@H](O)[C@H](O)C2 (stereo partly drawn)
inactive: Potency [1] | Potency [2] | Potency [3]

Cc1cc(=O)c2c(O)c3c(O)cc(=O)c4c3c3c(cc(O)c1c23)C(C)(C)C=4O
inactive: Potency [1] | Potency [2] | Potency [3]

NC(=O)N[C@@H](CCC(=O)O)C(=O)O
inactive: Potency [1] | Potency [2] | Potency [3]

Cc1c(F)c(N2CCNC(C)C2)cc2c1c(=O)c(C(=O)O)cn2C1CC1 (stereo not drawn)
inactive: Potency [1] | Potency [2] | Potency [3]

CCOC(=O)[C@H](CCc1ccccc1)N[C@@H](C)C(=O)N1CCC[C@H]1C(=O)O
inactive: Potency [1] | Potency [2] | Potency [3]

CCOc1ccc(NS(=O)(=O)c2ccc(N)cc2)nn1
inactive: Potency [1] | Potency [2] | Potency [3]

COCCCN1CCC(NC(=O)c2cc(Cl)c(N)c3c2OCC3)CC1
inactive: Potency [1] | Potency [2] | Potency [3]

N[C@@H](Cc1cc(I)c(Oc2ccc(O)c(I)c2)c(I)c1)C(=O)O
inactive: Potency [1] | Potency [2] | Potency [3]

O=C(O)c1c(O)c(-c2ccccc2)nc2ccccc12
inactive: Potency [1] | Potency [2] | Potency [3]

C[C@]12CCC(=O)C=C1CC[C@@H]1[C@@H]2[C@@H](O)C[C@@]2(C)[C@H]1CC[C@]2(O)C(=O)COC(=O)CCC(=O)O
inactive: Potency [1] | Potency [2] | Potency [3]

CCOC(=O)C1=C[C@@H](OC(CC)CC)[C@H](NC(C)=O)[C@@H](N)C1
inactive: Potency [1] | Potency [2] | Potency [3]

O=c1[nH]c(=O)n([C@H]2CCCO2)cc1F
inactive: Potency [1] | Potency [2] | Potency [3]

CN(C)CCN1CCN(c2cccc(Cl)c2)C1=O
inactive: Potency [1] | Potency [2] | Potency [3]

CC(C(=O)O)c1cccc(Oc2ccccc2)c1 (stereo not drawn)
inactive: Potency [1] | Potency [2] | Potency [3]

COC(=O)[C@@H]1[C@H]2C[C@H]3c4[nH]c5ccccc5c4CCN3C[C@@H]2CC[C@@H]1O
inactive: Potency [1] | Potency [2] | Potency [3]

CC(=O)Nc1ncc([N+](=O)[O-])s1
inactive: Potency [1] | Potency [2] | Potency [3]

NCC[C@H](O)C(=O)N[C@@H]1C[C@H](N)[C@@H](O[C@H]2O[C@H](CN)[C@@H](O)[C@H](O)[C@@H]2O)[C@H](O)[C@@H]1O[C@H]1O[C@H](CO)[C@@H](O)[C@H](N)[C@@H]1O
inactive: activity change, negative = inhibition [1] -6.8% [at 0.757 µM] | activity change, negative = reduced viability [2] -4.3% [at 0.757 µM] | activity change, negative = lower viability [3] -4.65% [at 0.757 µM]

C[N+](C)(C)CCCCCC[N+](C)(C)C
inactive: Potency [1] | Potency [2] | Potency [3]

FC1(F)C(F)(F)C(F)(F)C2(F)C(F)(F)C(F)(F)C(F)(F)C(F)(F)C2(F)C1(F)F (stereo not drawn)
inactive: Potency [1] | Potency [2] | Potency [3]

Nc1ccn([C@@H]2CS[C@H](CO)O2)c(=O)n1
inactive: Potency [1] | Potency [2] | Potency [3]

CCCCCCCCCCCC(=O)[O][Sn]([CH2]CCC)([CH2]CCC)[O]C(=O)CCCCCCCCCCC
inactive: Potency [1] | Potency [2] | Potency [3]

NS(=O)(=O)c1ccc(Cl)c(S(N)(=O)=O)c1
inactive: Potency [1] | Potency [2] | Potency [3]

Cc1c(C(=O)O)c(O)cc2c1C(=O)c1c(O)c([C@@H]3O[C@H](CO)[C@@H](O)[C@H](O)[C@H]3O)c(O)c(O)c1C2=O
inactive: Potency [1] | Potency [2] | Potency [3]

CCCCCCCCCCCCCCCCO
inactive: Potency [1] | Potency [2] | Potency [3]

CCCNC(C)C(=O)Nc1ccccc1C (stereo not drawn)
inactive: Potency [1] | Potency [2] | Potency [3]

CC(C)(C)CC(C)(C)c1ccc(O)c(-n2nc3ccccc3n2)c1
inactive: Potency [1] | Potency [2] | Potency [3]

CCn1cc(C(=O)O)c(=O)c2cc(F)c(N3CCNC(C)C3)c(F)c21 (stereo not drawn)
inactive: Potency [1] | Potency [2] | Potency [3]

CCCCCCCC(=O)OCC(COC(=O)CCCCCCC)OC(=O)CCCCCCC
inactive: Potency [1] | Potency [2] | Potency [3]

O=c1[nH]cnc2[nH]ncc12
inactive: Potency [1] | Potency [2] | Potency [3]

CC[C@H]1OC(=O)[C@H](C)[C@@H](O[C@H]2C[C@@](C)(OC)[C@@H](O)[C@H](C)O2)[C@H](C)[C@@H](O[C@@H]2O[C@H](C)C[C@H](N(C)C)[C@@H]2O)[C@](C)(O)C[C@@H](C)CN(C)[C@H](C)[C@@H](O)[C@]1(C)O
inactive: Potency [1] | Potency [2] | Potency [3]

N=C(N)N
inactive: Potency [1] | Potency [2] | Potency [3]

CC(C)C(=O)Nc1cccc(C(F)(F)F)c1
inactive: Potency [1] | Potency [2] | Potency [3]

c1ccc(-c2nc[nH]c2-c2ccccc2)cc1
inactive: Potency [1] | Potency [2] | Potency [3]

CCC(C(=O)NC(=O)NC(C)=O)c1ccccc1 (stereo not drawn)
inactive: Potency [1] | Potency [2] | Potency [3]

O=C(O)c1ccccc1S
inactive: Potency [1] | Potency [2] | Potency [3]

CC(C)(Sc1cc(C(C)(C)C)c(O)c(C(C)(C)C)c1)Sc1cc(C(C)(C)C)c(O)c(C(C)(C)C)c1
inactive: Potency [1] | Potency [2] | Potency [3]

CCOC(=O)C(O)c1ccccc1 (stereo not drawn)
inactive: Potency [1] | Potency [2] | Potency [3]

COc1ccc(C(=O)CC(=O)c2ccc(C(C)(C)C)cc2)cc1
inactive: Potency [1] | Potency [2] | Potency [3]

CCn1nc(C(=O)O)c(=O)c2cc3c(cc21)OCO3
inactive: Potency [1] | Potency [2] | Potency [3]

CCN(Cc1ccncc1)C(=O)C(CO)c1ccccc1 (stereo not drawn)
inactive: Potency [1] | Potency [2] | Potency [3]

OC1(c2ccc(Cl)cc2)CCNCC1
inactive: Potency [1] | Potency [2] | Potency [3]

Cn1c(=O)c2c(ncn2CC(=O)O)n(C)c1=O
inactive: Potency [1] | Potency [2] | Potency [3]

Nc1c(I)cc(I)c(C(=O)N(CCC(=O)O)c2ccccc2)c1I
inactive: Potency [1] | Potency [2] | Potency [3]

O=C(O)c1cc(=O)c2c(OCC(O)COc3cccc4oc(C(=O)O)cc(=O)c34)cccc2o1
inactive: Potency [1] | Potency [2] | Potency [3]

Oc1cccc(O)c1
inactive: Potency [1] | Potency [2] | Potency [3]

NC(=O)c1ccc([N+](=O)[O-])cc1Cl
inactive: Potency [1] | Potency [2] | Potency [3]

O=C(O)[C@@H]1CSCN1
inactive: Potency [1] | Potency [2] | Potency [3]

Cc1[nH]cnc1-c1ccc(Cl)cc1
inactive: Potency [1] | Potency [2] | Potency [3]

CC(C)[C@H](N)C(=O)OCCOCn1cnc2c(=O)[nH]c(N)nc21
inactive: Potency [1] | Potency [2] | Potency [3]

NS(=O)(=O)c1cc(C(=O)O)cc(N2CCCC2)c1Oc1ccccc1
inactive: Potency [1] | Potency [2] | Potency [3]

CN(C)CCN(Cc1ccsc1)c1ccccn1
inactive: Potency [1] | Potency [2] | Potency [3]

Cc1ccc(Nc2nccc(N(C)c3ccc4c(C)n(C)nc4c3)n2)cc1S(N)(=O)=O
inactive: Potency [1] | Potency [2] | Potency [3]

CC(=O)Nc1ccc(OCC(O)CNC(C)C)cc1 (stereo not drawn)
inactive: Potency [1] | Potency [2] | Potency [3]

NC(N)=NCCN1CCCCCCC1
inactive: activity change, negative = inhibition [1] 1.43% [at 0.757 µM] | activity change, negative = reduced viability [2] 1.98% [at 0.757 µM] | activity change, negative = lower viability [3] 5.22% [at 0.757 µM]

O=C(O)Cc1cccc(-c2cc(CCCCCCc3ccc(O[C@H]4O[C@H](CO)[C@@H](O)[C@H](O)[C@@H]4O)c(-c4cccc(CC(=O)O)c4)c3)ccc2O[C@H]2O[C@H](CO)[C@@H](O)[C@H](O)[C@@H]2O)c1
inactive: activity change, negative = inhibition [1] 1.7% [at 0.757 µM] | activity change, negative = reduced viability [2] 10.5% [at 0.757 µM] | activity change, negative = lower viability [3] 2.8% [at 0.757 µM]

CCCCN(CCCC)CCCOC(=O)c1ccc(N)cc1
inactive: Potency [1] | Potency [2] | Potency [3]

COC(=O)c1cc(Cl)ccc1OC
inactive: Potency [1] | Potency [2] | Potency [3]

CCCC(=O)OCOC(=O)C1=C(C)NC(C)=C(C(=O)OC)C1c1cccc(Cl)c1Cl (stereo not drawn)
inactive: Potency [1] | Potency [2] | Potency [3]

CCC(C)C(C)(COC(N)=O)COC(N)=O (stereo not drawn)
inactive: Potency [1] | Potency [2] | Potency [3]

NCC(=O)CCC(=O)O
inactive: Potency [1] | Potency [2] | Potency [3]

CCOc1ccccc1OCC1CNCCO1 (stereo not drawn)
inactive: Potency [1] | Potency [2] | Potency [3]

CC1CCc2c(N3CCC(O)CC3)c(F)cc3c(=O)c(C(=O)O)cn1c23 (stereo not drawn)
inactive: Potency [1] | Potency [2] | Potency [3]

CC(=O)Oc1cccc(O)c1
inactive: Potency [1] | Potency [2] | Potency [3]

Cc1ccccc1OCC(O)CO (stereo not drawn)
inactive: Potency [1] | Potency [2] | Potency [3]

COc1ccnc(CS(=O)c2nc3ccc(OC(F)F)cc3[nH]2)c1OC (stereo not drawn)
inactive: Potency [1] | Potency [2] | Potency [3]

CCn1ccc(NS(=O)(=O)c2ccc(N)cc2)nc1=O
inactive: Potency [1] | Potency [2] | Potency [3]

Cc1ccc(C(=O)C(C)CN2CCCCC2)cc1 (stereo not drawn)
inactive: Potency [1] | Potency [2] | Potency [3]

CC(=O)OCC(=O)[C@@]1(O)[C@H](C)C[C@H]2[C@@H]3CCC4=CC(=O)C=C[C@]4(C)[C@@]3(F)[C@@H](O)C[C@@]21C
inactive: Potency [1] | Potency [2] | Potency [3]

Cc1ncc([N+](=O)[O-])n1CC(C)O (stereo not drawn)
inactive: Potency [1] | Potency [2] | Potency [3]

CCn1cc(C(=O)O)c(=O)c2cnc(N3CCCC3)nc21
inactive: activity change, negative = inhibition [1] 2.17% [at 11.5 µM] | activity change, negative = reduced viability [2] 9.34% [at 11.5 µM] | activity change, negative = lower viability [3] 6.9% [at 11.5 µM]

CN[C@@H]1[C@@H](O)[C@@H](O[C@@H]2[C@H](O)[C@H](O[C@H]3OC(CN)=CC[C@H]3N)[C@@H](N)C[C@H]2N)OCC1(C)O (stereo partly drawn)
inactive: Potency [1] | Potency [2] | Potency [3]

FC(F)(F)c1ccccc1-n1ccnc1
inactive: Potency [1] | Potency [2] | Potency [3]

O=P(O)(O)OCC(O)CO (stereo not drawn)
inactive: Potency [1] | Potency [2] | Potency [3]
